From PubChem BioAssay AID1469 (National Center for Advancing Translational Sciences (NCATS), 2008)
The whole screen tested about 280,000 compounds, of which about 180 (0.064%) were called active. What follows is part of a selection rich in actives, with near analogues and random picks from the rest. Unmarked numbers belong to inactive results. Calls come from the whole dose curve; as a rule, active = well fitted inhibition curve with a large enough effect; inconclusive = small, poorly fitted or top-dose-only effect, or effect the other way; inactive = flat fitted curve, though single readings scatter.

molecular target: Thyroid hormone receptor beta (Homo sapiens) (UniProt P10828); experiment: qHTS for Inhibitors of the Interaction of Thyroid Hormone Receptor and Steroid Receptor Coregulator 2; conditions: TRbeta-SRC2 peptide binding, fluorescence polarization, receptor liganded with 1 µM T3; series mostly up to 106 µM; activity change, negative = inhibition: at the top concentration; note: nearly all actives have a fitted effect of over 50% in size;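 for activity change, negative = inhibition: plate controls were bound peptide for no effect and peptide without receptor for full effect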
Text: NIH Molecular Libraries Probe Production Network [MLPCN]
NIH Chemical Genomics Center [NCGC]
Assay Provider: R. Kip Guy, St. Jude Children's Research Hospital
Thyroid receptor (TR) regulates many homeostatic processes including basal metabolism, cardiovascular function, body weight, and lipid trafficking. TR modulators are potential therapeutics for obesity and hyperlipidemias but current thyroid analogs have undesirable side effects, particularly cardiac stimulation. To identify inhibitors that specifically prevent the interaction of TR with the steroid receptor coregulator 2 (SRC2), a fluorescence polarization assay was screened. This assay detects interaction of the ligand-binding domain of human TRb with a Texas Red labeled SRC2 peptide, corresponding to a 20 amino acid region of the nuclear receptor interaction domain (Arnold et al., 2006). Small molecule inhibitors that block the interaction of TR and SRC2 are detected by a decrease in fluorescence polarization.
Arnold, L. A.; Estebanez-Perpina, E.; Togashi, M.; Shelat, A.; Ocasio, C. A.; McReynolds, A. C.; Nguyen, P.; Baxter, J. D.; Fletterick, R. J.; Webb, P.; Guy, R. K. A high-throughput screening method to identify small molecule inhibitors of thyroid hormone receptor coactivator binding. Sci STKE 2006, p 13.
NCGC Assay Protocol Summary:
For screening, 5 uL/well 0.6 uM TRb and 20 nM SRC2 Texas Red in protein buffer (20mM Tris hydrochloride, 100mM NaCl, 10% glycerol, 1mM EDTA, 0.01% NP-40, 1mM DTT, 1uM T3 and 5% DMSO) was dispensed into black solid 1536-well plates (Grenier) using a solenoid-based dispenser. Following transfer of 23 nL compound or DMSO vehicle by a pin tool, the plates were centrifuged 15 s at 1000 RPM and incubated 5 hr at ambient temperature. The plates were read by an Envision (Perkin Elmer) to detect fluorescence polarization of SRC2 Texas Red (555 nm excitation and 632 nm emission). Data were normalized to unbound (all components except TRb) and bound SRC2 Texas Red controls. In this assay, we provide % activity data for each concentration as well as potencies for the active compounds.
Keywords: NIH Roadmap, MLPCN, MLI, MLSMR, qHTS, NCGC, qHTS, thyroid hormone receptor, steroid receptor coactivator, fluorescence polarization
Potency is the fitted concentration of half-maximal effect.

Thyroid hormone receptor beta (Homo sapiens), sequence (P10828 whole entry, looked up): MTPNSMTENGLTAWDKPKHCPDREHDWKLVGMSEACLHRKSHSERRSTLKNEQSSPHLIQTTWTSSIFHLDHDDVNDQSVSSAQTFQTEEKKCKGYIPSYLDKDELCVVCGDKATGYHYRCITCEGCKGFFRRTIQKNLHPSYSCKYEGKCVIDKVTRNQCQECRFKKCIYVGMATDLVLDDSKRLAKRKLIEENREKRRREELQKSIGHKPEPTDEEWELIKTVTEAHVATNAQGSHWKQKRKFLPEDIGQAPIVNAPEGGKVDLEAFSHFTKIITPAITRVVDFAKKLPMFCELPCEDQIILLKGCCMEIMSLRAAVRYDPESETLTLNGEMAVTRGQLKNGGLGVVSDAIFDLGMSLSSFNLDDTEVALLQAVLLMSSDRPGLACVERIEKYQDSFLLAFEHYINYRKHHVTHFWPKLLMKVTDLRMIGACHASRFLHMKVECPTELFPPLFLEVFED

| SMILES | activity change, negative = inhibition | Potency |
| --- | --- | --- |
| Cc1cccc(CC(=O)Nc2cccc(-c3cn4cccnc4n3)c2)c1 | -4.22% | – |
| Cc1nc2ccn(Cc3cccs3)c(=O)c2cc1C(=O)NCc1ccc(Cl)cc1 | -1.99% | – |
| COc1ccc(CC(=O)Nc2nnc3n2CCS3)cc1OC | 5.54% | – |
| Cc1ccc(S(=O)(=O)c2nc(-c3cccs3)oc2N2CCCCC2)cc1 | -2.62% | – |
| Cc1ccc(C2C=C(c3ccc(Cl)cc3)Nc3nc(NC(=O)CCC(=O)O)nn32)cc1 (stereo not given) | 7.02% | – |
| Cc1cccc(Cn2c(SCc3ccc(C(=O)N4CCC(C)CC4)cc3)nc3ccncc32)c1 | 5.36% | – |
| COc1ccc(C2Sc3ccccc3NC3=C2C(=O)c2ccccc23)c(OC)c1OC (stereo not given) | 0.429% | – |
| COc1ccc(C2=NC(c3ccncc3)=Nc3ccc(Br)cc3N2)cc1 | -4.88% | – |
| CCOC(=O)C1CCCN(C(=O)Cn2ncc3c(C)n(Cc4ccc(F)cc4)c(C)c3c2=O)C1 (stereo not given) | -3.95% | – |
| CCOc1cc(C2C(C(=O)OC)=C(C)NC3=C2C(=O)c2ccccc23)ccc1O (stereo not given) | 11% | – |
| COc1ccc(C)cc1NC(=O)C(=O)NCCc1sc(-c2cccc(C)c2)nc1C | 2.44% | – |
| CCOc1ccccc1CNC(=O)Nc1cn(CC(C)C)c(=O)c2ccccc12 | -27.3% | – |
| Cc1ccc(NC2=C(c3ccc(C(F)(F)F)cc3)C(=O)c3ccccc32)cc1F | 10.8% | – |
| CCCC/C=C/CCCCO | 2.76% [at 201 µM] | – |
| CCc1ccccc1NC(=O)Cc1ccc(NC(=O)N2CCCCc3ccccc32)cc1 | -8.69% | – |
| Cc1ccc2nc(-c3ccc(O)cc3)c(Nc3ccc4c(c3)OCO4)n2c1 | -5.88% | – |
| CCOc1ccc(OCC)c(NC(=O)CN(c2ccc(C)cc2)S(=O)(=O)c2c(C)n[nH]c2C)c1 | -4.13% | – |
| COc1ccc(N2CCN(C(=O)C3CCCN(C(=O)c4cc5sccc5n4C)C3)CC2)cc1 (stereo not given) | -10.4% | – |
| Cc1ccc(NC(=O)c2oc3ccc(S(=O)(=O)N4CCCCC4)cc3c2C)cc1Cl | -6.34% | – |
| CC(=O)N(CCN(C(C)=O)C(C)=O)C(C)=O | 3.99% [at 201 µM] | – |
| COc1cccc(-c2nc(CS(=O)(=O)CC(=O)N3CCN(c4cc(C)ccc4C)CC3)c(C)o2)c1 | 3.54% | – |
| COc1cc(NC(=O)c2noc3c2CSc2ccccc2-3)cc(OC)c1OC | 3.67% | – |
| CC(C)c1ccc(S(=O)(=O)Nc2ccc(O)c(Sc3nc4ccccc4s3)c2)cc1 | 5.12% | – |
| COc1ccc(N2CCN(S(=O)(=O)CCNC(=O)C(c3ccccc3)c3ccccc3)CC2)cc1 | 1.78% | – |
| CCN(CC)c1ccc(NC(=O)CN2C(=O)c3cccnc3Oc3ccc(Cl)cc32)c(C)c1 | 0.578% | – |

| SMILES | activity change, negative = inhibition | Potency |
| --- | --- | --- |
| COc1ccc(OCCCn2c(C)nc3cc(C)c(C)cc32)cc1 | -2.57% | – |
| CCCS(=O)(=O)c1c(Nc2ccccc2C)sc(C(=O)c2ccccc2)c1N | -0.894% | – |
| CC(=O)Nc1ccc2nc(SCCOc3cc(C)cc(C)c3)sc2c1 | -2.28% | – |
| CCN(CC)c1cc(NC2CCCCC2)c2c3c(onc13)-c1ccccc1C2=O | -2.27% | – |
| Cc1ccc(CNC(=O)c2c(O)nc3c(C)cccn3c2=O)cc1 | -2.5% | – |
| Cc1ccc(OCCSc2nc(-c3cccs3)nc3cc(=O)[nH]n23)cc1Cl | -6% | – |
| CCOc1ccc(CNC(=O)c2ccc(CS(=O)c3ccccc3)o2)cc1 (stereo not given) | 2.05% | – |
| COc1cc(OC)c(NC(=O)N2CC3CCCN3c3ccccc32)cc1Cl (stereo not given) | 7.62% | – |
| CSc1ccccc1NC(=O)CCS(=O)(=O)c1nc(-c2cccs2)cc(C(F)(F)F)n1 | -1.72% | – |
| O=C(c1ccc2c(c1)N(Cc1ccccc1)C(=O)c1ccccc1S2(=O)=O)N1CCC(Cc2ccccc2)CC1 | -1.29% | – |
| CC1CCCCC1NC(=O)/C(C#N)=C/C=C/c1ccccc1[N+](=O)[O-] (stereo not given) | – | 39.8 µM (active) |
| O=S(=O)(c1ccc2nc(NCc3ccccc3Cl)ccc2c1)N1CCCCC1 | -4.04% | – |
| CCCOc1ccc(N/C=C/C(=O)C(C)(C)C)cc1 | 4.71% | – |
| COc1ccc(NC(=O)CSc2nc3ccccc3n2CC(=O)N2CCCCC2C)cc1 (stereo not given) | -6.31% | – |
| CCOc1cccc2sc(N3CCN(C(=O)C4CC4)CC3)nc12 | -14.1% | – |
| COc1ccc2c(c1)Cc1sc(NC(=O)c3ccccc3Br)nc1-2 | 1.79% | – |
| COc1ccc(CCNC(=O)CCCCn2c(=O)c3ccccc3n(Cc3ccccc3)c2=O)cc1OC | 3.43% | – |
| CCOc1ccccc1N(CC)C(=O)c1cc2ccc3cccnc3c2[nH]1 | -10.7% | – |
| Cc1nc2nc(NCc3cccc(Br)c3)[nH]n2c(=O)c1Cc1ccccc1 | -7.16% | – |
| COC(=O)c1sc(=S)n(-c2ccc(Cl)cc2)c1C | -4.22% | – |
| COc1cccc(NC(=O)CSc2cc(=O)n(C)c3ccc(Cl)cc23)c1 | -5.98% | – |
| Clc1cccc(-n2ncc3c(NCCc4ccccc4)ncnc32)c1 | 10.7% | – |
| CC(=O)c1ccc(NC(=O)CSc2nc(-c3ccccc3F)nc3c2c(=O)n(C)c(=O)n3C)cc1 | -4.48% | – |
| Oc1ccc(-c2nc3ccc(Cl)cn3c2Nc2ccc3c(c2)OCO3)cc1 | -5.33% | – |
| Cc1cccc(N2CCN(c3ccc(C(=O)O)cc3NC(=O)c3ccccc3F)CC2C)c1 (stereo not given) | -2.14% | – |
